# Some of the results follow. The true hit rate is not given.
# Biological target: furin, P09958
# Experiment: furin cleavage Z-score vs untreated control; higher = more cleavage, active = 3.5 or more, inactive = 1 or less, 8 variable residues between constant flanks
# How it was run: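 Purified furin digested bead-held 8-mer peptide–cDNA fusions at 1:10 enzyme:substrate in 0.01 ml of 50 mM HEPES pH 7.5 with CaCl2 and NaCl for 7.5, 15 or 30 min. The cleavage Z-score compares sequencing counts of released DNA with furin-free reactions on a log scale, with lowess adjustment and median absolute deviation scaling.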
# furin, P09958, sequence (P09958 whole entry): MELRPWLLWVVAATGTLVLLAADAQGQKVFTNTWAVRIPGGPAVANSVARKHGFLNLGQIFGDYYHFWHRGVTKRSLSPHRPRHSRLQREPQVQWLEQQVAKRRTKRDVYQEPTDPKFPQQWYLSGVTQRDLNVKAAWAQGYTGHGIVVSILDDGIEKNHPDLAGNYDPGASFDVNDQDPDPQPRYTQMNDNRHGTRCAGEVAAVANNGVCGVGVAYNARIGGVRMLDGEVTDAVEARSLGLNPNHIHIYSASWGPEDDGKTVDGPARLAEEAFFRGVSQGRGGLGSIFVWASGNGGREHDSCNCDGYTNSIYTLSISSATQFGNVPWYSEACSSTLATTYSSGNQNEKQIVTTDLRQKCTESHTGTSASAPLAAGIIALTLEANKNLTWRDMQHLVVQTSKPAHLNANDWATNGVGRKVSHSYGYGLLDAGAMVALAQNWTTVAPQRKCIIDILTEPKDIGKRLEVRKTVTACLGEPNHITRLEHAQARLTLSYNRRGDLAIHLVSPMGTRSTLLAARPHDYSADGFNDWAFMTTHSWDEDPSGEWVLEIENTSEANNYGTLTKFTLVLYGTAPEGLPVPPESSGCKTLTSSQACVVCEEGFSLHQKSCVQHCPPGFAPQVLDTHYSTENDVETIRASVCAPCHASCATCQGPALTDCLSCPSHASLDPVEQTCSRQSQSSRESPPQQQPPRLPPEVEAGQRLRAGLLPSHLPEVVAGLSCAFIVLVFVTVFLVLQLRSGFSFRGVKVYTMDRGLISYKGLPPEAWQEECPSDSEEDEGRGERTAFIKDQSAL
Sequence,furin cleavage Z-score (7.5 min),furin cleavage Z-score (15 min),furin cleavage Z-score (30 min)
CAHDVVCCSMAGNASASA [HC2115],-0.409 (inactive),-0.66 (inactive),0.0366 (inactive)
CAVKCCSMSYAGNASASA [HC2014],-0.221 (inactive),0.288 (inactive),-1.16 (inactive)
CALSFRLKRNAGNASASA [FS-1372],12.3 (active),11.1 (active),9.61 (active)
CAQLRRLKRNAGNASASA [FS-284],13 (active),12.1 (active),9.76 (active)
CANSTALNCNAGNASASA [HC372],1.61,1.23,0.944 (inactive)
CAQLRRYPRNAGNASASA [FS-1249],10 (active),10.4 (active),8.2 (active)
CAASAYQVRNAGNASASA [HC255],2.82,-0.339 (inactive),0.446 (inactive)
CAQLRRHIDLAGNASASA [HC289],-1.12 (inactive),0.114 (inactive),0.176 (inactive)
CATARHTPVNAGNASASA [HC1570],-0.556 (inactive),-0.38 (inactive),-0.627 (inactive)
CAVYYLTRDPAGNASASA [HC1561],-0.916 (inactive),-0.905 (inactive),-0.163 (inactive)
CAEEVSFRVGAGNASASA [HC1232],0.0764 (inactive),1.08,-0.114 (inactive)
CATVVTSTWVAGNASASA [HC2158],0.721 (inactive),0.128 (inactive),0.308 (inactive)
CAINSVWKDLAGNASASA [HC1430],0.0949 (inactive),0.0646 (inactive),0.992 (inactive)
CAEILRKSRRAGNASASA [HC1297],-0.468 (inactive),1.48,-0.599 (inactive)
CAHSERKKRRAGNASASA [FS-249],8.63 (active),10.6 (active),10.2 (active)
CAFCCRKKRRAGNASASA [FS-586],3.8 (active),4.73 (active),5.93 (active)
CAAGIAYFSMAGNASASA [HC339],-0.0596 (inactive),0.534 (inactive),-0.966 (inactive)
CAQGNRWRRSAGNASASA [FS-139],14.1 (active),13 (active),9.79 (active)
CAGGSRWRRSAGNASASA [FS-124],6.79 (active),5.09 (active),5.21 (active)
CAITYSTYGKAGNASASA [HC806],0.0361 (inactive),-1.76 (inactive),1.03
CAAGQRLRRDAGNASASA [FS-395],12 (active),10.2 (active),8.42 (active)
CACVPRMRRPAGNASASA [FS-753],0.288 (inactive),-2.19 (inactive),0.777 (inactive)
CAAVGRAGRDAGNASASA [FS-11],0.567 (inactive),1.42,0.637 (inactive)
CAAVPRLRRDAGNASASA [FS-644],11.8 (active),12.1 (active),8.75 (active)
CAGDVVCCSMAGNASASA [HC2116],0.0391 (inactive),-0.825 (inactive),-0.011 (inactive)
CAVVCASMSYAGNASASA [HC81],0.42 (inactive),1.25,-0.0546 (inactive)

Sequence,furin cleavage Z-score (7.5 min),furin cleavage Z-score (15 min),furin cleavage Z-score (30 min)
CAGAPLGGAAAGNASASA [HC231],-0.433 (inactive),-0.224 (inactive),-0.596 (inactive)
CASQRRKRRAAGNASASA [FS-381],6.33 (active),6.94 (active),4.52 (active)
CAGGPRKRRAAGNASASA [FS-26],5.06 (active),5.01 (active),3.88 (active)
CAVLVRKRRAAGNASASA [FS-1178],12 (active),12.9 (active),8.97 (active)
CAVLVVLLLFAGNASASA [HC346],-1.01 (inactive),-0.224 (inactive),-0.108 (inactive)
CAKSYRKRRAAGNASASA [FS-47],9.96 (active),10.6 (active),7.5 (active)
CAVLVGGVLAAGNASASA [HC991],-0.269 (inactive),-2.26 (inactive),-1.24 (inactive)
CAEQVTSTWVAGNASASA [HC2182],1.33,-1.99 (inactive),0.572 (inactive)
CAVVCCSSSYAGNASASA [HC2057],0.153 (inactive),-0.457 (inactive),-1.02 (inactive)
CAVKPRPARSAGNASASA [FS-1499],10.9 (active),11.1 (active),7.25 (active)
CALPRRPARSAGNASASA [FS-1231],5.68 (active),6.25 (active),4.95 (active)
CARLRKQARAAGNASASA [FS-2711],0.606 (inactive),1.95,3
CAVPRRPARAAGNASASA [FS-150],9.11 (active),8.34 (active),7.62 (active)
CADLGRPARSAGNASASA [FS-1447],-0.204 (inactive),-0.114 (inactive),1.88
CAVPESDAAAAGNASASA [HC1128],-0.849 (inactive),-1.42 (inactive),-1.68 (inactive)
CAVTPCAAEEAGNASASA [HC1376],-0.828 (inactive),-1.48 (inactive),-0.78 (inactive)
CAVVCCMMSYAGNASASA [HC108],0.208 (inactive),0.787 (inactive),1.59
CAVVCCSYSYAGNASASA [HC2049],0.949 (inactive),0.0975 (inactive),-1.13 (inactive)
CAVVCCSTSYAGNASASA [HC2058],1.72,0.804 (inactive),2.04
CARLDRSYSYAGNASASA [FS-2986],0.288 (inactive),-0.0412 (inactive),-1.47 (inactive)
CASTPCSAHPAGNASASA [HC2579],-0.671 (inactive),0.373 (inactive),0.672 (inactive)
CARFKRQTSYAGNASASA [FS-2923],8.28 (active),8.05 (active),8.39 (active)
CARFPRTWWQAGNASASA [FS-1949],0.217 (inactive),-0.0617 (inactive),0.886 (inactive)
CARFPRAYSYAGNASASA [FS-2924],-0.296 (inactive),0.732 (inactive),4.36 (active)
CARFPRAAHPAGNASASA [FS-2139],3.15,2.75,4.11 (active)
